Experiment [1] can be described thus: compound effects on lung adenocarcinoma cell viability – A549, calcein-AM fluorescence, 48 h, basal, profiling panel (AID 1162). Also: test concentration not given here. The settings on record: higher = more signal.
Experiment [2] is described as follows: compound effects on differentiated 3T3-L1 adipocyte viability – cell-based, 3T3-L1 adipocytes, calcein-AM fluorescence, 48 h, basal, profiling panel (AID 1163). Also: test concentration not given here. The settings on record: 3T3-L1 adipocytes viability, higher = more signal.
Experiment [3] is described as follows: compound effects on hepatocellular carcinoma cell viability – HepG2, calcein-AM fluorescence, 48 h, basal, profiling panel (AID 1164). Also: test concentration not given here. The settings on record: higher = more signal.
Experiment [4] is described as follows: compound effects on multiple myeloma cell viability – MM1S, calcein-AM fluorescence, 48 h, basal, profiling panel (AID 1165). Also: test concentration not given here. The conditions noted are these: higher = more signal.
Experiment [5] in a line: calcein-AM signal in unstimulated myeloma cells – cell-based, calcein-AM fluorescence, 48 h, PK04 Diversity Set, profiling panel (AID 1166).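 Also: cells grown under basal conditions without added stimulus; test concentration not given here.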 The settings on record: RPMI8226 myeloma viability, higher = more signal.
The nature of experiment [6]: JC-1 mitochondrial signal, unstimulated HepG2 cells – cell-based, JC-1 fluorescence, 24 h, 100 nL compound, profiling panel (AID 1167). Also: test concentration not given here. The settings on record: HepG2 mitochondrial potential, higher = more signal.
A short description of experiment [7]: JC-1 mitochondrial signal, unstimulated adipocytes – cell-based, JC-1 fluorescence, 3T3-L1 adipocytes, 24 h, 100 nL compound, profiling panel (AID 1168). Also: test concentration not given here. The settings on record: JC-1 mitochondrial fluorescence, higher = more signal, called active from +8 up or from −8 down.
Experiment [8] is described as follows: JC-1 mitochondrial signal, unstimulated myeloma cells – cell-based, JC-1 fluorescence, RPMI8226, 24 h, 100 nL compound, profiling panel (AID 1169). Also: test concentration not given here. The settings on record: JC-1 mitochondrial potential fluorescence, higher = more signal.
Experiment [9] can be described thus: JC-1 mitochondrial signal, unstimulated MM1S myeloma – cell-based, JC-1 fluorescence, 24 h, 100 nL compound, profiling panel (AID 1170). Also: test concentration not given here. The conditions noted are these: MM1S mitochondrial potential, higher = more signal.
Experiment [10] is described as follows: resazurin metabolic signal in A549 cells – cell-based, resazurin fluorescence, 24 h, PK04 Diversity Set, profiling panel (AID 1171). Also: test concentration not given here. The conditions noted are these: A549 viability, higher = more signal, called active from +8 up or from −8 down.
Experiment [11] can be described thus: resazurin metabolic signal in HepG2 cells – cell-based, resazurin fluorescence, 24 h, PK04 Diversity Set, profiling panel (AID 1172). Also: test concentration not given here. The settings on record: HepG2 viability, higher = more signal. (In general: Alamar Blue is a resazurin reagent that responds to reducing activity.)
Experiment [12] can be described thus: budding yeast growth changes without added modifier – OD600, strain BY4716, 24 h, basal condition, primary screen (AID 1173). The conditions noted are these: S. cerevisiae BY4716 growth, OD600, 24 h; higher = more signal, called active from +8 up or from −8 down.
Experiment [13] in a line: viability profiling in MM1S myeloma cells – cell-based, resazurin fluorescence, basal, 24 h, PK04 Diversity Set, profiling panel (AID 1174). Also: test concentration not given here. The settings on record: higher = more signal, called active from +8 up or from −8 down.
The target in experiment [14] is Dihydroorotate dehydrogenase (quinone), mitochondrial (Plasmodium falciparum (isolate 3D7)) (UniProt Q08210). Put plainly: inhibition of P. falciparum DHODH – biochemical, C-terminal His tag, absorbance 600 nm, primary screen (AID 1175).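 Also: recombinant parasite enzyme with a five histidine tag at its C terminus; test concentration not given here.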 The settings on record: PfDHODH enzyme, DCIP absorbance 600 nm; higher = more signal, called active from +8 up or from −8 down.
Experiment [15] can be described thus: inhibition of PAO1 biofilm formation – strain PAO1, LB-PBS medium, absorbance 600 nm, primary screen (AID 1176). Also: test concentration not given here. The conditions noted are these: P. aeruginosa PAO1 growth/biofilm, A600, 12 h; higher = more signal.
A short description of experiment [16]: growth modulation of vineyard yeast isolate – strain RM11-1a, OD600, basal, 24 h, primary screen (AID 1177).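 Also: cultures grown under basal conditions with no added stressor; test concentration not given here.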 The settings on record: S. cerevisiae RM11-1a growth, OD600, 24 h; higher = more signal, called active from +8 up or from −8 down.
Experiment [17] in a line: growth of efflux-deficient E. coli DRC39 – strain DRC39, OD650, 24 h, E. coli filamentation inducers, primary screen (AID 1178).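 Also: growth measured as culture turbidity by optical density at 650 nm; test concentration not given here.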 The conditions noted are these: E. coli DRC39 acrAB, higher = more signal, called active from +8 up or from −8 down.
Experiment [18] can be described thus: growth of efflux-deficient E. coli DRC39 – strain DRC39, OD650, 48 h, E. coli filamentation inducers, primary screen (AID 1179).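 Also: screen aims at cell division blockers that make cells filament.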 The settings on record: E. coli DRC39 delta-acrAB growth, higher = more signal, called active from +8 up or from −8 down.
The nature of experiment [19]: viability profiling in RPMI8226 myeloma cells – cell-based, resazurin fluorescence, basal, 24 h, PK04 Diversity Set, profiling panel (AID 1180).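 Also: RPMI8826 multiple myeloma cell line at 5000 cells per well; test concentration not given here.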 The conditions noted are these: higher = more signal.
The target in experiment [20] is E3 ubiquitin-protein ligase XIAP (Homo sapiens) (UniProt P98170). Briefly: small molecules binding XIAP protein – biophysical, small-molecule microarray, fluorescence 635 nm, primary screen (AID 1181).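 Also: score merges 667 nm emission and signal to noise over triplicate slides.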 The settings on record: higher = more signal.

This is an account of results in PubChem BioAssay.

Molecules are shown by their SMILES. The source made the active and inactive calls. Unless noted, no rule for the calls is given here.

Dihydroorotate dehydrogenase (quinone), mitochondrial (Plasmodium falciparum (isolate 3D7)), sequence (Q08210 whole entry, looked up): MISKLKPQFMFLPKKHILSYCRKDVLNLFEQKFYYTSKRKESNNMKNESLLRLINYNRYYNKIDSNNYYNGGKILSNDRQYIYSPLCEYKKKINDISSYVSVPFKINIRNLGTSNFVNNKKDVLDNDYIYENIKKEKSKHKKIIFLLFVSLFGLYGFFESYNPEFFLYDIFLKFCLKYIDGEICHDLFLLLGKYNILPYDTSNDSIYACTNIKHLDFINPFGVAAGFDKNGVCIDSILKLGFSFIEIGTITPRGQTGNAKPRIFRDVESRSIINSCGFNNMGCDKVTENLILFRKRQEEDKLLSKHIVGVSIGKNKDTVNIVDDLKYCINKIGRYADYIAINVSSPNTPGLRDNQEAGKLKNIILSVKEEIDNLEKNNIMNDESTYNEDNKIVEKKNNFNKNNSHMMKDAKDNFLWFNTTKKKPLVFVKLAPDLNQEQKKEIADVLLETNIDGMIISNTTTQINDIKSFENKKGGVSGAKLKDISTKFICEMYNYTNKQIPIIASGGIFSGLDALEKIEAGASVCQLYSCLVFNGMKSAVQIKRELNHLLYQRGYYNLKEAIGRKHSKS
E3 ubiquitin-protein ligase XIAP (Homo sapiens), sequence (P98170 whole entry, looked up): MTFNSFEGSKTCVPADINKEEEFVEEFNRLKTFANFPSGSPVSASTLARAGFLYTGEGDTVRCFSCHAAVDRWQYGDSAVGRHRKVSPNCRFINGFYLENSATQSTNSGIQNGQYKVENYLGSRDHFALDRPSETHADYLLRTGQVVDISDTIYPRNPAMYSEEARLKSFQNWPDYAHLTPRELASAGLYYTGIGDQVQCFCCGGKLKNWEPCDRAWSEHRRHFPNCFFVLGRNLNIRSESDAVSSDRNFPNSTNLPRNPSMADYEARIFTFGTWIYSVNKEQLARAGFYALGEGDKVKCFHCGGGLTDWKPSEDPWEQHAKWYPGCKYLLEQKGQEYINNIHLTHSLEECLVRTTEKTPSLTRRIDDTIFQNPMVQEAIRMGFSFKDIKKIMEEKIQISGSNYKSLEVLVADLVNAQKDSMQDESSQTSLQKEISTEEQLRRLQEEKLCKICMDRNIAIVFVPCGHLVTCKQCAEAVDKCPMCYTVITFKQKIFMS

With `CC(=O)OC[C@H]1O[C@@H](ON=C(C)C)[C@H](OC(C)=O)[C@@H](OC(C)=O)[C@@H]1OC(C)=O`, the z-score in [1] is -0.132; in experiment [2], 0.0138; in experiment [3] it was -0.179; in experiment [4], -0.0646; in experiment [5], -0.43; in [6], -0.0132. The z-score is -0.763 (inactive) in [7]; 0.93 in [8]; 0.35 in experiment [9]; -0.0264 (inactive) in experiment [10]; 0.199 in experiment [11]; 0.515 (inactive) in experiment [12]. Besides, the z-score was -0.0437 (inactive) in experiment [13]; 0.569 (inactive) in [15]; 0.0958 (inactive) in experiment [16]; -0.308 (inactive) in experiment [17]; -2.31 (inactive) in experiment [18]; -0.0678 in [19]. The composite z-score in experiment [14] is -0.696 (inactive); in experiment [20], 0.0478.

Turning to `O=C(NN=C1C[C@@H](O)[C@@H](O)[C@@H]2[C@@H]3C(=O)N(Cc4ccccc4)C(=O)[C@@H]3CC[C@H]12)OCc1ccccc1`, the z-score is 0.614 in experiment [1]; 0.52 in [2]; -0.604 in [3]; 0.881 in experiment [4]; -0.256 in [5]; 0.846 in [6]. In addition, the z-score in [7] was 0.415 (inactive); in experiment [8], -0.415; in experiment [9], -0.427; in experiment [10], 0.288 (inactive); in experiment [11], 0.604; in experiment [12], -0.921 (inactive). The z-score in experiment [13] was 1.14 (inactive); in experiment [15] it was 0.471 (inactive); in experiment [16], -0.948 (inactive); in [17], 0.59 (inactive); in experiment [18], -0.783 (inactive); in experiment [19], 0.9. The values for the composite z-score in [14] and in [20] were -0.993 (inactive) and -0.21, respectively.

`COC(=O)CC=C[C@@H](C)[C@@H](C=NOC[C@@H](C)[C@H](OCc1ccccc1)C(C)C)OC`: the z-score in experiment [1] is -0.37; in experiment [2], -0.0404; in experiment [3] it was -0.0472; in [4] it was -0.18; in experiment [5] it was -0.991; in experiment [6], 0.0695. In addition, the z-score in experiment [7] is -1.61 (inactive); in experiment [8], -0.151; in [9] it was -0.93; in [10], -0.891 (inactive); in [11], -1.01; in experiment [12] it was 0.285 (inactive). Also, the z-score in experiment [13] is 0.405 (inactive); in [15], -0.892 (inactive); in experiment [16] it was 0.169 (inactive); in experiment [17], -0.213 (inactive); in experiment [18] it was -0.442 (inactive); in experiment [19], -0.286. Also, the composite z-score in experiment [14] is 0.957 (inactive); in experiment [20] it was -0.118.

On to `CCOC(=O)[C@H](Cc1ccccc1)NC(=O)CCC1CC(OC(=O)NCc2ccc3c(c2)OCO3)CC2(CCCC(COC(=O)NCCc3ccc(Cl)cc3)O2)O1` (stereo not given in full), for which the z-score was 1.81 in [1]; 0.71 in [2]; 0.622 in [3]; -0.845 in experiment [4]; -0.167 in experiment [5]; 0.783 in experiment [6]. For the same compound, the z-score was 0.361 (inactive) in experiment [7]; -0.162 in experiment [8]; -1.27 in experiment [9]; -0.455 (inactive) in [10]; -0.202 in experiment [11]; -0.65 (inactive) in experiment [12]. Besides, the z-score in experiment [13] is 0.366 (inactive); in [15] it was 0.769 (inactive); in experiment [16], -1.72 (inactive); in [17], -0.226 (inactive); in [18] it was -0.756 (inactive); in [19], -0.759. The composite z-score in experiment [14] was -1.47 (inactive); in [20], -0.133.

On to `CC(CCN1CCc2nc(-c3ccccc3)c(-c3ccccc3)cc2C1)=NO[C@H](C)c1cn([C@H](CO)Cc2ccccc2)nn1`, for which the z-score in experiment [1] was 0.75; in experiment [2], 0.23; in experiment [3], 0.603; in experiment [4], -1.31; in experiment [5], 0.163; in experiment [6], 2.57. In addition, the z-score in experiment [7] was -1.49 (inactive); in [8], 1.02; in experiment [9], 0.428; in experiment [10] it was -0.167 (inactive); in experiment [11] it was -0.391; in experiment [12], -1.74 (inactive). Besides, the z-score in experiment [13] is 0.474 (inactive); in experiment [15], 0.593 (inactive); in experiment [16] it was -0.222 (inactive); in experiment [17], -0.424 (inactive); in experiment [18] it was -1.95 (inactive); in experiment [19], 0.2. In addition, the composite z-score in [14] was -1.38 (inactive); in experiment [20], -0.156.
